Test results taken from PubChem BioAssay AID624116 (National Center for Advancing Translational Sciences (NCATS), 2012).
Results filed as inconclusive are left out. Active and inactive are the calls of the source. Calls follow the shape of the dose curve; as a rule, active = well fitted activation curve with a large enough effect; inconclusive = small, poorly fitted or top-dose-only effect; inactive = no such curve, though single readings can be large or run the other way.

Test: qHTS Assay for Rab9 Promoter Activators: Hit Validation Using Renilla Luciferase Read-Out for Rab9; as to activation, negative = inhibition: % of control where 0% means no effect
Conditions: Huh7 Rab9 promoter Renilla luciferase reporter, 24 h; series mostly up to 76.9 µM; activation, negative = inhibition: at the top concentration
Method in brief: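 Huh7 cells stably carrying promoter-luciferase reporter, exposed to compound for 24 h at 37 deg C. Luminescence read 10 min after adding luciferase detection reagent at room temperature.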
Potency is read from the fitted curve at half-maximal effect.

SMILES | Potency | activation, negative = inhibition
COc1ccc([N+](=O)[O-])cc1COc1ccc2c(-c3ccccc3)cc(=O)oc2c1 | 3.28 µM (active) | 
Cc1ccc(C(=O)Nc2nnc(S(=O)(=O)N3CCOCC3)s2)cc1 |  | 3.62% (inactive)
NC(=O)COC(=O)c1ccc2noc(-c3ccccc3)c2c1 |  | -0.713% (inactive)
N#C/C(=C\c1ccc[nH]1)C(=O)Nc1ccccc1Cl | 23.2 µM (active) | 
Cc1nc(-c2ccccn2)sc1C(=O)Nc1ccc(F)cc1F |  | -4.26% (inactive)
Cc1ccc(NC(=O)COC(=O)C2C3CC4OC(=O)C2C4C3)cc1Cl (stereo not drawn) |  | -1.3% (inactive)
CCN(CC(=O)N(CC(C)C)c1c(N)n(CC(C)C)c(=O)[nH]c1=O)Cc1nc2ccccc2c(=O)[nH]1 |  | -1.5% (inactive)
CC1=C(C(=O)OC2CCCC(C)C2)C(c2ccccc2)NC(=O)N1 (stereo not drawn) |  | -36.9% (inactive)
NC(=O)C(=O)NN=C1C2CC3CC(C2)CC1C3 |  | -4.68% (inactive)
COc1ccccc1NC(=S)NCc1ccc(Cl)cc1 |  | -3.88% (inactive)
COCCNC(=O)Cn1nc(-c2ccccc2)c2ccccc2c1=O |  | -3.11% (inactive)
CCC1CCCCN1CCCNC(=O)c1ccc2nc(N3CCCCC3)sc2c1 (stereo not drawn) |  | 0.973% (inactive)
O=C(CN1C(=O)COc2ccc(Cl)cc21)NCC1CCCO1 (stereo not drawn) |  | 9.31% (inactive)
O=C(COC(=O)c1ccc(-c2nnc(-c3ccccc3)o2)cc1)c1ccccc1 |  | -3.43% (inactive)
CCCCn1c(Nc2ccc(OC)cc2)nc2ccccc21 |  | -15.8% (inactive)
COc1ccc(C)cc1N(C(=O)CNC(=O)c1ccco1)C(C(=O)NC1CCCC1)c1cccnc1 (stereo not drawn) |  | 14.4% (inactive)
O=C(COc1ccccc1F)Nc1ccc(-c2nc3ccccc3s2)cc1 |  | -35.1% (inactive)
C=CCOC(=O)N1CCN(c2cccc(C(F)(F)F)c2)CC1 |  | -9.5% (inactive)
Cc1ccc(C2C3=C(CC(C)(C)CC3=O)N(CCN3CCOCC3)C3=C2C(=O)CC(C)(C)C3)cc1 | 20.7 µM (active) | 

SMILES | Potency | activation, negative = inhibition
CCOC(=O)C1(Cc2cccc(Cl)c2)CCCN(C(=O)CCSC)C1 (stereo not drawn) |  | -4.46% (inactive)
Cc1ccc(NC(=O)NC(=O)c2ccccc2)cc1F |  | 3.8% (inactive)
CC(=O)NC(CCCN1C(=O)c2ccccc2C1=O)c1nnn(C)n1 (stereo not drawn) |  | -10.2% (inactive)
CC1CN(C(=O)c2ccncc2)CC(C)O1 (stereo not drawn) |  | 5.39% (inactive)
Cn1c(SCc2ccccc2)nnc1-c1cnccn1 |  | -3.61% (inactive)
O=CN1CCN(C(=O)c2ccccc2Cl)CC1 |  | -5.76% (inactive)
COc1ccc(-n2cc(-c3ccc(Cl)cc3)[nH]c2=S)cc1 |  | -6.48% (inactive)
COc1ccc(NC(=O)CCCN2C(=O)C(c3ccccc3)Oc3cccnc32)cc1OC (stereo not drawn) |  | -24.3% (inactive)
CC(C)C(NC(=O)c1ccc([N+](=O)[O-])cc1Cl)C(=O)N1CCCC1 (stereo not drawn) |  | 6.26% (inactive)
CC1CC(C)CN(CC(=O)N2CCOCC2)C1 (stereo not drawn) |  | -3.11% (inactive)
Cc1ccc(S(=O)(=O)/N=C(/Nc2ccccn2)c2ccc(Cl)cc2)cc1 | 14.6 µM (active) | 
CCc1cc(C(=O)Nc2ccccc2)cs1 |  | -35.2% (inactive)
CC(=O)Nc1ccc(-c2csc(Nc3ncccn3)n2)cc1 |  | 2.38% (inactive)
Cc1nc2sc(C(=O)OC(C)C)c(N)c2c(C)c1C |  | 4.33% (inactive)
Cc1ccc(C)c(Nc2cc(C)nc3ncnn23)c1 |  | -1.68% (inactive)
NCCOc1ccccc1-c1ccccc1 |  | 2.31% (inactive)
Cc1ccc(C#N)c(SCC(=O)Nc2nccs2)n1 |  | 0.867% (inactive)
Nc1ccccc1C(=O)N/N=C1/C2CN3CCN(C2)CC1(Cc1ccccc1)C3 |  | 3.83% (inactive)
S=C1NCN(CCc2ccccc2)CN1Cc1ccccc1 |  | -1.12% (inactive)
